# In PubChem BioAssay (NCATS):
# Inconclusive results are not listed. Unmarked numbers belong to inactive results. Calls of active or inactive are those of the source. The call rests on the fitted dose curve; in most records, active means well fitted curve in the direction sought with a large enough effect; inconclusive means small, poorly fitted or top-dose-only effect, or another doubt; inactive means no such curve, though single readings can be large; an effect the other way counts as inactive or inconclusive.
# Assay: Quantitative High-Throughput drug screen in 47 multiple myeloma cell lines against the NCATS MIPE library collection: MOLP8_DSMZ cell viability assay (AID 1918977); further: nearly all actives have a fitted effect of over 45% in size;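 on viability (% of control): 100% = DMSO-only wells and 0% = media-only wells without cells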
# Conditions: MOLP8 myeloma viability, CellTiter-Glo ATP luminescence, 48 h; series mostly up to 45.8 µM; viability (% of control): at the top concentration
# In short: (§1)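 MIPE 4.0 approved/investigational drugs; 500 cells/well; 48 h 37 °C humidified 5% CO2; CTG luminescence readout; DMSO = 100%, media = 0% viability.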
# Potency means the concentration at half of the fitted maximal effect.
SMILES,viability (% of control),Potency
Nc1cccc2c1C(=O)N(C1CCC(=O)NC1=O)C2=O (stereo not drawn),97.4%,–
CC(C)[C@H](CO)Nc1nc(Nc2cccc(Cl)c2)c2ncn(C(C)C)c2n1,–,18.7 µM (active)
O=C1c2c(O)cccc2[C@@H]([C@@H]2O[C@H](CO)[C@@H](O)[C@H](O)[C@H]2O)c2cc(CO)cc(O)c21,154%,–
C[C@@H]1C(=O)O[C@H]2CC34[C@H]5C[C@@H](C(C)(C)C)C36[C@H](OC(=O)[C@@H]6O)O[C@@]4(C(=O)O5)[C@]21O (stereo partly drawn),79.8%,–
CCCNC(=O)[C@H]1O[C@H]1C(=O)N[C@H](C(=O)N1CCC[C@@H]1C(=O)OC)C(C)CC (stereo partly drawn),–,2.64 µM (active)
CC(=O)O[C@H]1C[C@@H]2CC[C@H]3[C@H]4C[C@H]([N+]5(C)CCCCC5)[C@@H](OC(C)=O)[C@@]4(C)CC[C@@H]3[C@@]2(C)C[C@H]1[N+]1(C)CCCCC1,121%,–
COc1cc(C(C)C)c(Oc2cnc(NC(CO)CO)nc2N)cc1I,119%,–
NC(=O)c1ncn([C@@H]2O[C@H](CO)[C@@H](O)[C@@H]2O)c1O,118%,–
CC(=O)N1CCN(c2ccc(OCc3nn(C)c(C)c3-c3cccc4c(CCCOc5cccc6ccccc56)c(C(=O)O)n(Cc5cccnc5)c34)cc2)CC1,–,16.6 µM (active)
NC1=N[C@H]2[C@H](CS[C@H]2CCCCC(=O)O)N1,94.6% [at 23.2 µM],–
C[C@H](CCC(=O)O)[C@H]1CC[C@H]2[C@@H]3[C@H](O)C[C@@H]4C[C@H](O)CC[C@]4(C)[C@@H]3CC[C@]12C,80.4%,–
CN(C)CC(=O)N1CCC(c2ccc(NC(=O)c3ncc(C#N)[nH]3)c(C3=CCCCC3)c2)CC1,–,5.26 µM (active)
CNC(=O)c1cccc(-c2ccc3c(N4CCOC[C@H]4C)nc(N4CCOC[C@H]4C)nc3n2)c1,–,0.0235 µM (active)
COC(=O)[C@@H]1CC2=CC(=O)CC[C@]2(C)[C@@]23O[C@@H]2C[C@@]2(C)[C@H](CC[C@@]24CCC(=O)O4)[C@@H]13,100%,–
C[C@@H](NCc1cc2ccccc2[nH]1)c1cccc2ccccc12,108%,–
COC1=C(OC)C(=O)C(CC=C(C)CCC=C(C)CCC=C(C)CCC=C(C)CCC=C(C)CCC=C(C)CCC=C(C)CCC=C(C)CCC=C(C)CCC=C(C)C)=C(C)C1=O,138%,–
CC(=O)O[C@H]1C[C@@H]2CC[C@H]3[C@H]4C[C@H]([N+]5(C)CCCCC5)[C@@H](OC(C)=O)[C@@]4(C)CC[C@@H]3[C@@]2(C)C[C@H]1N1CCCCC1,107%,–

# Assay: Quantitative High-Throughput drug screen in 47 multiple myeloma cell lines against the NCATS MIPE library collection: NCIH929_DSMZ cell viability assay (AID 1918978); further: nearly all actives have a fitted effect of over 35% in size
# Conditions: NCI-H929 myeloma viability, CellTiter-Glo ATP, 48 h; series mostly up to 45.8 µM; viability, % of control: at the top concentration
# In short: as §1
SMILES,Potency,"viability, % of control"
CC(C)[C@H](CO)Nc1nc(Nc2cccc(Cl)c2)c2ncn(C(C)C)c2n1,18.7 µM (active),–
N#Cc1cc(NC(=O)Nc2nnc(-c3ccncc3)s2)ccc1-c1cn[nH]c1,–,120%
COc1cc(OC)c(NC(=O)Nc2cc(C)on2)cc1Cl,–,93.3%
COC(=O)[C@@H]1[C@H]2C[C@@H]3c4[nH]c5ccccc5c4CCN3C[C@@H]2CC[C@@H]1O,–,112%
COc1cc2c(cc1O)CCC1C2CC[C@@]2(C)C1CC[C@@H]2O (stereo partly drawn),7.43 µM (active),–
C[N+](C)([O-])CCNc1ccc(NCC[N+](C)(C)[O-])c2c1C(=O)c1c(O)ccc(O)c1C2=O,–,116%
O=C1c2c(O)cccc2[C@@H]([C@@H]2O[C@H](CO)[C@@H](O)[C@H](O)[C@H]2O)c2cc(CO)cc(O)c21,–,111%
CCCNC(=O)[C@H]1O[C@H]1C(=O)N[C@H](C(=O)N1CCC[C@@H]1C(=O)OC)C(C)CC (stereo partly drawn),4.69 µM (active),–
CC(=O)O[C@H]1C[C@@H]2CC[C@H]3[C@H]4C[C@H]([N+]5(C)CCCCC5)[C@@H](OC(C)=O)[C@@]4(C)CC[C@@H]3[C@@]2(C)C[C@H]1[N+]1(C)CCCCC1,–,114%
COc1cc(C(C)C)c(Oc2cnc(NC(CO)CO)nc2N)cc1I,–,127%
CCN(CC)CCCCNc1ncc2c(n1)N(C)C(=O)N(c1c(Cl)c(OC)cc(OC)c1Cl)C2,–,93%
Cc1cc(-c2nnc3n2CCCCC3)c(C)n1-c1ccccc1,–,89.4%
COc1cc(CCc2cc(NC(=O)c3ccc(N4C[C@@H](C)N[C@@H](C)C4)cc3)n[nH]2)cc(OC)c1,10.5 µM (active),–
NC(=O)c1ncn([C@@H]2O[C@H](CO)[C@@H](O)[C@@H]2O)c1O,–,84.9%
CC(O)(C#Cc1ccc2c(c1)N(c1nc(N)ncc1Cl)CC2)c1nccs1 (stereo not drawn),1.18 µM (active),–
c1coc(CNc2ncnc3nc[nH]c23)c1,–,89.5%

SMILES,Potency,"viability, % of control"
O=C(CN1C(=O)C2(CCCC2)NC[C@H]1c1cc(F)cc(F)c1)Nc1ccc2c(c1)C[C@@]1(C2)C(=O)Nc2ncccc21,–,125%
CC(=O)N1CCN(c2ccc(OCc3nn(C)c(C)c3-c3cccc4c(CCCOc5cccc6ccccc56)c(C(=O)O)n(Cc5cccnc5)c34)cc2)CC1,0.0332 µM (active),–
NC1=N[C@H]2[C@H](CS[C@H]2CCCCC(=O)O)N1,–,111% [at 23.2 µM]
CC(=O)N[C@H]1[C@@H]([C@H](O)[C@H](O)CO)OC(C(=O)O)=C[C@@H]1N=C(N)N,–,105%
C[C@H](CCC(=O)O)[C@H]1CC[C@H]2[C@@H]3[C@H](O)C[C@@H]4C[C@H](O)CC[C@]4(C)[C@@H]3CC[C@]12C,–,104%
CN(C)CC(=O)N1CCC(c2ccc(NC(=O)c3ncc(C#N)[nH]3)c(C3=CCCCC3)c2)CC1,16.6 µM (active),–
CNC(=O)c1cccc(-c2ccc3c(N4CCOC[C@H]4C)nc(N4CCOC[C@H]4C)nc3n2)c1,0.0166 µM (active),–
CC[C@H]1OC(=O)[C@H](C)[C@@H](O[C@H]2C[C@@](C)(OC)[C@@H](O)[C@H](C)O2)[C@H](C)[C@@H](O[C@@H]2O[C@H](C)C[C@H](N(C)C)[C@@H]2O)[C@](C)(OC)C[C@@H](C)C(=O)[C@H](C)[C@@H](O)[C@]1(C)O,–,94.4%
COc1cc(C[C@@H](CO)[C@H](CO)Cc2ccc(O)c(OC)c2)ccc1O,0.59 µM (active),–
COC(=O)[C@@H]1CC2=CC(=O)CC[C@]2(C)[C@@]23O[C@@H]2C[C@@]2(C)[C@H](CC[C@@]24CCC(=O)O4)[C@@H]13,–,99.3%
C[C@@H](NCc1cc2ccccc2[nH]1)c1cccc2ccccc12,–,92.5%
CC1=C(C(=O)Nc2cc3cn[nH]c3cc2F)C(c2ccc(Cl)cc2F)N=C(c2ccnc(Cl)c2)N1 (stereo not drawn),14.8 µM (active),–
C=C1C(=CC=C2CCC[C@]3(C)[C@@H]([C@H](C)CCCC(C)(C)O)CC[C@@H]23)C[C@@H](O)C[C@@H]1O,3.72 µM (active),–
C[C@H]1COc2c(N3CCN(C)CC3)c(F)cc3c(=O)c(C(=O)O)cn1c23,–,125%
CC(=O)O[C@H]1C[C@@H]2CC[C@H]3[C@H]4C[C@H]([N+]5(C)CCCCC5)[C@@H](OC(C)=O)[C@@]4(C)CC[C@@H]3[C@@]2(C)C[C@H]1N1CCCCC1,–,139%
